# Assay outcomes: PubChem, National Center for Advancing Translational Sciences (NCATS)
# SMN2 splice up = enhancers of SMN2 splice variant expression; HEK293 SMN2-luciferase splicing reporter, luminescence, 30-36 h; Potency, µM (top dose mostly 46.1 µM), inactives show at the top dose activity change, positive = activation, actives largely listed as activators; 210,000 compounds, 2.8% hits; AID 1458; also: % of control where 0% means no effect; nearly all actives have a fitted effect of over 55% in size
#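 HEK293 cells carry an SMN2 minigene-luciferase reporter in which exon 7 inclusion puts luciferase in frame. Cells were seeded at 2000 cells/well, attached for 10-12 hours, then exposed to compounds for 30-36 hours at 37C before ONE-Glo luminescence.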
# NPC1 promoter act = activators of NPC1 promoter; Potency, µM (doses to about 9.22 µM), for the others: at the top dose activation, usual class: activators; 320,000 compounds, 2.4% hits; AID 485313; Huh7 NPC1 promoter luciferase reporter, 24 h; also: % of control where 0% means no effect; nearly all actives have a fitted effect of over 60% in size
#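 Stable NPC1-promoter luciferase Huh7 line; cpd (DMSO) 24 h, 37 °C, 5% CO2; Amplite luciferase reagent 10 min RT; luminescence readout. qHTS format.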
# Rab9 promoter act = activates the Rab9 promoter; Potency, µM (titrated, usually from 9.22 µM), inactives show at the top dose activation, negative = inhibition, usual class: activators; AID 485297; 320,000 compounds, 2.8% hits; Huh7 Rab9 promoter-luciferase reporter, luminescence, 24 h; also: % of control where 0% means no effect; nearly all actives have a fitted effect of over 60% in size
#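 Measured in stably transfected Huh7 cells bearing a Rab9 promoter–luciferase construct: 24 h compound treatment at 37 °C, followed by luminescence detection.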
# ELG1 DNA repair = ELG1-dependent DNA repair inhibition; HEK293T ELG1-luciferase reporter, luminescence, 16 h; DNA damage induced by 5-fluorouridine; 330,000 compounds, 2.3% hits; Potency, µM (highest dose often 46.1 µM), for the others: top-dose activity change, negative = inhibition, most hits filed as inhibitors; AID 504467; also: % is scaled to controls: 0 for no effect and ±100 for the full control effect; nearly all actives have a fitted effect of over 55% in size
#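 HEK293T cells expressing luciferase-tagged ELG1 (2,000/well) received 5-Fluorouridine plus compound or DMSO for 16 hr at 37 °C. Luciferase was read by ONE-Glo luminescence after 30 min at room temperature.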
# ELG1 genotox = genotoxicity induction in ELG1-luciferase HEK293T cells | 330,000 compounds, 1.3% hits | Potency, µM (doses to about 46 µM), inactives show at the highest dose activity change, positive = activation, actives largely listed as activators | HEK293T ELG1-luciferase reporter, luminescence, 16 h; also: % of control where 0% means no effect; nearly all actives have a fitted effect of over 60% in size
#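 Luminescence read-out: rising ELG1-luciferase signal, reflecting elevated ELG1 protein under genetic stress, flags genotoxic compounds. Cells were treated for 16 hr at 37 °C before ONE-Glo detection.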
# FLuc counter = inhibits or activates purified firefly luciferase, miR-21 counter-screen | P08659 | purified FLuc, Km substrates, luminescence inhibition | Potency, µM (series often up to 57.5 µM), for inactives: at the highest dose activity change, negative = inhibition, usual class: inhibitors | 360,000 compounds, 6.9% hits | AID 588342;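 also: plate controls were vehicle for no effect and reference inhibitor for full effect; nearly all actives have a fitted effect of over 55% in size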
# Target sequence (P08659 whole entry, looked up): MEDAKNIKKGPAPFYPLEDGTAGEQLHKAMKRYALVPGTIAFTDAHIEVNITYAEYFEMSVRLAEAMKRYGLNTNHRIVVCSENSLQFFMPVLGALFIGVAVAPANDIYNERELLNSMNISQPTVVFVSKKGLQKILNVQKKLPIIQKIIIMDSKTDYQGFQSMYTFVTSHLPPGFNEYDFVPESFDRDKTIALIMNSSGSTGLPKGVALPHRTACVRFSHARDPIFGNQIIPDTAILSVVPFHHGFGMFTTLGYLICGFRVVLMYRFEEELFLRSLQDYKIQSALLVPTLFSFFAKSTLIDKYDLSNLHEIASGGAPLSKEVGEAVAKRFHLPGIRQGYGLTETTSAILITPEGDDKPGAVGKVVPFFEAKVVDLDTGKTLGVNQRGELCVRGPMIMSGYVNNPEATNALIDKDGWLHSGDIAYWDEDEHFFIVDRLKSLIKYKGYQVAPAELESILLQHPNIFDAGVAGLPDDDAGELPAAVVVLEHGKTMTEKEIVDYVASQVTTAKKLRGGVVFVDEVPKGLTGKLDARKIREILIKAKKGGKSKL
#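 Biochemical qHTS of compounds, final roughly 60 µM downward over six points, against 10 nM purified firefly luciferase using Km concentrations of substrates (10 uM D-luciferin, 10 uM ATP) in Tris acetate pH 7.5 buffer; luminescence output.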
# * hit, by the source's call; u = inconclusive; x = not tested or not shown; [ ] = dose if it differs, or a comment. Shown are actives, neighbours in structure and some others; about 9.3% of the full set was active somewhere. Calls follow the shape of the dose curve; as a rule, active = well fitted curve in the direction sought with a large enough effect; inconclusive = small, poorly fitted or top-dose-only effect, or another doubt; inactive = no such curve, though single readings can be large; an effect the other way counts as inactive or inconclusive. Potency is read from the fitted curve at half-maximal effect.
SMILES,SMN2 splice up,NPC1 promoter act,Rab9 promoter act,ELG1 DNA repair,ELG1 genotox,FLuc counter
Cc1ccc(CN2CCN(CC(=O)N=Nc3c(O)[nH]c4ccccc34)CC2)cc1,-22%,-4%,-4%,8.2µM*,-3%,5%
Cc1cccc(N(CC(=O)Nc2ccc(F)cc2)S(C)(=O)=O)c1,6%,-2%,0%,-3%,2%,-1%
CCOc1ccc(C(=O)OCC(=O)Nc2cccc(S(=O)(=O)N3CCCC3)c2)cc1,x,-3%,0%,-13%,1%,u
O=C(N=Nc1c(O)[nH]c2ccccc12)c1ccc(CN2CCOCC2)cc1,-11%,-1%,-7%,11%,-5%,u
CC(NC(=O)C1CCN(S(=O)(=O)N2CCCCCC2)CC1)c1ccccc1 (stereo unspecified),-31%,-2%,-5%,u,-10%,-2%
COc1ccc(NC(=O)CSc2n[nH]c(-c3ccncc3)n2)c([N+](=O)[O-])c1,x,-3%,-6%,-3%,1%,0%
C=CCSc1n[nH]c(-c2ccc(OCCC)cc2)n1,11µM*,2.5µM*,2µM*,u,4.6µM*,11µM*
COc1ccc2nc(C(C)O)[nH]c2c1 (stereo unspecified),9%,2%,-1%,14%,0%,-6%
CCCCNC(=O)C(C)N(CCN(C)C)C(=O)CCCN1C(=O)NC(c2ccc([N+](=O)[O-])cc2)C(C(=O)OCc2ccccc2)=C1C (stereo unspecified),x,x,x,-3%,4%,x
C/C=C/C=C/C(=O)N1CC2(CC(c3cccc(NC(=O)CCCCC)c3)=NO2)C[C@H]1C(N)=O (stereo partly specified),x,-3%,-1%,-19%,-3%,-17%
COc1ccc(CCNC(=O)/C=C/C(=O)O)cc1,-2%,0%,13%,12%,-1%,-16%
CCN1C(=S)SC(=O)C1=C1C=C(C)N(Cc2ccco2)C(C)=C1,u,1.4µM*,0.63µM*,u,2.6µM*,3.4µM*
CC1=CC(C)(C)N2C(=O)C3(C(C#N)=C(N)OC4=C3C(=O)CC(C)(C)C4)c3cccc1c32 (stereo unspecified),-9%,0%,1%,3%,-2%,-1%
C/C(N)=C(/C#N)C(=O)CSc1ccccc1F,u,u,3.5µM*,u,u,u
CCNc1nnc(-c2ccc(C)cc2)o1,24%,3.5µM*,4µM*,u,u,15µM*
COC(=O)c1ccc(NC(=O)C2CC(=O)N(c3cc(C)ccc3C)C2)cc1 (stereo unspecified),-6%,-4%,-3%,2%,-8%,0%
Cc1ccc(N=c2sc(C)c(C)n2C)cc1,u,u,u,u,u,21µM*
CC1(C)NC(=O)N(CCCOc2ccc(Br)cc2Cl)C1=O,u,2.8µM*,u,u,15µM*,11µM*
C=CCNC(=O)c1ccc(-c2nc(-c3ccc(Cl)c(Cl)c3)cs2)cc1,-7%,-4%,1%,0%,2%,1%
COC(=O)c1ccc2c(=O)n(CCCCCC(=O)N3CCN(c4ccc(F)cc4)CC3)c(=O)[nH]c2c1,-12%,-2%,2%,2.9µM*,-18%,-2%
Nc1cccc2c1C(=O)N(C(=O)/C=C/c1cccc(F)c1)C2=O,15%,-8%,-4%,0%,0%,21µM*
CCN(CC)c1ccc(NC(=O)Nc2ccccc2)cc1,x,0.89µM*,3.2µM*,u,10µM*,0.95µM*
Cc1ccc(N(C)S(=O)(=O)c2cc(-c3cnc(C4CC4)o3)ccc2C)cc1,x,-10%,-5%,16µM*,-8%,-3%
CC(C)Cc1nnc(NC(=O)C2CCN(C(=O)c3ccc(F)cc3)CC2)s1,x,-1%,1%,-11%,-2%,0%
O=C(/C=C\Nc1ccc(Cl)cn1)c1ccc(Br)cc1,11µM*,2µM*,2.5µM*,u,u,u
SMILES,SMN2 splice up,NPC1 promoter act,Rab9 promoter act,ELG1 DNA repair,ELG1 genotox,FLuc counter
CCOC(=O)c1ccc(NC(=O)N2CCN(C3CCCCC3)CC2)cc1,27%,-2%,-4%,0%,0%,1%
Cc1ccc(C(=O)NC2CCN(Cc3ccccc3)CC2)cc1S(=O)(=O)N1CCOCC1,x,-5%,-14%,4%,18µM*,-2%
CCOc1ccc(-c2nc(SCC(=O)NC3CCCC3)c(-c3ccccc3)[nH]2)cc1OC,-85%,x,x,x,x,24µM*
CC(=O)Oc1ccc(-c2nc(-c3cccnc3)no2)cc1,u,3.5µM*,u,u,5.8µM*,6µM*
Cc1ccc(Oc2nc(CN3CCOCC3)nc3sc4c(c23)CCC(C)C4)cc1C (stereo unspecified),-11%,-7%,1%,13µM*,-6%,2%
Cc1nc(N)sc1C(=O)N/N=C/c1ccc([N+](=O)[O-])cc1,x,u,0%,-7%,12%,-1%
CC(=O)Nc1ccc(/C=C/c2noc(-c3ccccc3O)n2)cc1,-8%,u,u,u,14%,u
COc1ccc(CCNC(=O)c2cc(-c3ccccc3OC)on2)cc1OC,-29%,-2%,-4%,16µM*,-16%,u
CN(C)/C=N/c1c(C#N)cnn1-c1ccccc1,-3%,0%,-19%,-1%,0%,1%
Cn1cc(S(=O)(=O)N2CCCC2)cc1C(=O)NCc1ccc(F)cc1,x,-2%,-4%,-4%,-2%,1%
COc1cc(OC)c(-c2nn3c(C4CCCCC4)nnc3s2)cc1OC,-25%,-8%,-9%,21µM*,0%,-1%
Cc1ccc(C(=O)NC(=S)NNC(=O)c2ccccc2O)cc1,x,1%,2%,31%,9%,u
CC(C)OC(=O)/C(=C\c1ccc2c(c1)c1ccccc1n2C)NC(=O)c1ccccc1,-7%,-6%,3%,u,-7%,0%
CC1CCN(C(=O)c2ccc(S(=O)(=O)Cc3ccccc3F)c([N+](=O)[O-])c2)CC1,-19%,0%,2%,21µM*,-10%,0%
CC1(C)Cc2nc3sc4c(=O)[nH]cnc4c3cc2CS1,u,26%,14%,u,u,13µM*
N=c1c2c3c(sc2nc2n1CCC2)CCCC3,0%,1%,-6%,-3%,0%,0%
O=C(Nc1ccc(CN2CCS(=O)(=O)CC2)cc1)c1ccc(C(F)(F)F)cc1,x,-14%,-26%,-10%,8%,17µM*
Cc1ccc(C)c(S(=O)(=O)N/N=C/c2ccc(N(C)C)cc2)c1,x,-4%,-1%,2%,1%,-19%
O=C(NN1C(=O)/C(=C/c2ccc(O)c(O)c2)SC1=S)c1ccccc1,x,-17%,0%,-28%,-6%,u
CCOc1ccc(-c2nnc3ccc(SCC(=O)N4CCCCC4)nn23)cc1,-4%,4%,-5%,u,-2%,0%
COc1ccc(NS(=O)(=O)c2ccc3c(c2)OCCO3)cc1OC,x,-22%,-29%,2.3µM*,-8%,0%
C/C(CC(=O)N1CCN(C=O)CC1)=N\NC(=O)c1cc2ccccc2cc1O,16%,-3%,-5%,1%,0%,21µM*
NC(=O)CSc1nnnn1CC(CC(=O)O)c1ccccc1 (stereo unspecified),6%,-5%,-1%,3%,2%,6%
